# Source: PubChem BioAssay (NCATS)
# Values joined by “and” are separate entries in the source; they are usually repeats but may differ in a detail not shown here. Equal entries are not always repeated. Results filed as inconclusive are left out. Entries that show only a call come without a potency. Unmarked numbers belong to inactive results. Active and inactive are the calls of the source. Calls come from the whole dose curve; as a rule, active = well fitted curve in the direction sought with a large enough effect; inconclusive = small, poorly fitted or top-dose-only effect, or another doubt; inactive = no such curve, though single readings can be large; an effect the other way counts as inactive or inconclusive.
# Assays:
# [1] = Viability qHTS for spleen associated tyrosine kinase inhibitor (SYKi) drug resistant MV4-11 cells (AID 1963824); note: nearly all actives have a fitted effect of over 35% in size; note: potency is the fitted concentration of half-maximal effect
# Procedure, shortened: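 SYK-inhibitor-resistant MV4-11 AML cells were seeded at 500 per well onto compound and cultured 72 hours (37 °C, 5% CO2). CellTiter-Glo was then added, and after 10 min at room temperature, luminescence gave viability.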
# [2] = Cellular viability qHTS for adrenocortical cancer (ACC) cell line SW-13 (AID 1963989); details: SW-13 ACC cells viability, CellTiter-Glo, 48 h; activity (max response): stronger effect = lower value; note: nearly all actives have a fitted effect of over 65% in size; note: potency is the fitted concentration of half-maximal effect;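 for activity (max response): cells grown in serum-free medium with ITS supplement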
# Procedure, shortened: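 48 h treatment, SW-13 in ITS/DMEM serum-free; doses up to 46 uM; readout CellTiter-Glo luminescence; curve fit four-parameter logistic.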
# [3] = Cellular viability qHTS for adrenocortical cancer (ACC) cell line NCI-H295R (AID 1963990); note: nearly all actives have a fitted effect of over 60% in size; note: potency is the fitted concentration of half-maximal effect
# Procedure, shortened: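 Compound titrations (up to 46 uM final) are applied to NCI-H295R cultures for 48 h at 37C. Viable cell number is estimated by CellTiter-Glo signal, normalised to DMSO and doxorubicin controls.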
# [4] = Quantitative highthroughput screen to assess conditional lethalithy of NOMO1 cells grown in RPMI1640 with untreated serum (RPMI+s) (AID 1963876); note: nearly all actives have a fitted effect of over 35% in size
# Procedure, shortened: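 Each medium arm—HPLM with 10% dialyzed FBS, or RPMI1640 with 5 mM glucose and 10% untreated or dialyzed FBS—was screened against an 11-point, 3-fold compound titration for 48 h at 37 °C, with CellTiter-Glo luminescence as endpoint.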
structure (smiles),measurement,setting,value
CC(C)N(CCC(C(N)=O)(c1ccccc1)c1ccccn1)C(C)C (stereo not drawn),Potency,[1],inactive
same,activity (max response),[2],4.36%
same,Potency,[3],inactive
C#CCOC(C(=O)OCCN(C)C)(c1ccccc1)c1ccccc1,Potency,[1],inactive
same,activity (max response),[2],15.9%
same,Potency,[3],inactive
C=CC(=O)NCNC(=O)C=C,Potency,[1],inactive
same,activity (max response),[2],-0.888%
same,Potency,[3],inactive
CN(C)NC(=O)CCC(=O)O,Potency,[1],inactive
same,activity (max response),[2],-24.4%
same,Potency,[3],inactive
C=CCN1C[C@H](C)N([C@H](c2ccc(C(=O)N(CC)CC)cc2)c2cccc(OC)c2)C[C@H]1C,"viability, % of control",[1],93.3% [at 9.25 µM]
same,activity (max response),[2],-5.15%
same,Potency,[3],inactive
C[C@]12Cc3cn[nH]c3C[C@@H]1CC[C@@H]1[C@@H]2CC[C@@]2(C)[C@H]1CC[C@]2(C)O,Potency,[1],18.6 µM (active)
same,activity (max response),[2],-0.402% and -24.7%
same,Potency,[3],inactive
CCCCOC(=O)c1ccccc1C(=O)OCc1ccccc1,Potency,[1],17.2 µM (active)
same,activity (max response),[2],0.138%
same,Potency,[3],inactive
COC(=O)[C@@]12OC[C@]34[C@H]([C@@H](O)[C@@H]1O)[C@@]1(C)CC(=O)C(O)=C(C)[C@@H]1C[C@H]3OC(=O)[C@H](OC(=O)/C=C(\C)C(C)C)[C@@H]24,Potency,[1],0.0132 µM (active)
same,Potency,[2],6.31 µM (active)
same,Potency,[3],12.6 µM (active)
COC(C)(C)CCCC(C)C/C=C/C(C)=C/C(=O)OC(C)C (stereo not drawn),Potency,[1],inactive
same,activity (max response),[2],12.4%
same,Potency,[3],inactive
CC(=Cc1csc(C)n1)[C@@H]1C[C@H]2O[C@@H]2CCC[C@H](C)[C@@H](O)[C@@H](C)C(=O)C(C)(C)[C@@H](O)CC(=O)O1,Potency,[4],inactive
